Holding throughout (design): scale not given: direction of the effect not stated beside the values
For experiment [1], the target named is Protein translocase subunit SecA (Escherichia coli (strain K12)) (UniProt P10408). Nature of the experiment: Assay to Identify E. coli SecA ATPase Inhibitors. It counts as functional. Particulars: 30 µM.
Experiment [2] concerns the target T1, Ubiquitin-activating enzyme e1, putative (Leishmania donovani (strain BPK282A1)) (UniProt E9BSI1).
T1 sequence (whole entry): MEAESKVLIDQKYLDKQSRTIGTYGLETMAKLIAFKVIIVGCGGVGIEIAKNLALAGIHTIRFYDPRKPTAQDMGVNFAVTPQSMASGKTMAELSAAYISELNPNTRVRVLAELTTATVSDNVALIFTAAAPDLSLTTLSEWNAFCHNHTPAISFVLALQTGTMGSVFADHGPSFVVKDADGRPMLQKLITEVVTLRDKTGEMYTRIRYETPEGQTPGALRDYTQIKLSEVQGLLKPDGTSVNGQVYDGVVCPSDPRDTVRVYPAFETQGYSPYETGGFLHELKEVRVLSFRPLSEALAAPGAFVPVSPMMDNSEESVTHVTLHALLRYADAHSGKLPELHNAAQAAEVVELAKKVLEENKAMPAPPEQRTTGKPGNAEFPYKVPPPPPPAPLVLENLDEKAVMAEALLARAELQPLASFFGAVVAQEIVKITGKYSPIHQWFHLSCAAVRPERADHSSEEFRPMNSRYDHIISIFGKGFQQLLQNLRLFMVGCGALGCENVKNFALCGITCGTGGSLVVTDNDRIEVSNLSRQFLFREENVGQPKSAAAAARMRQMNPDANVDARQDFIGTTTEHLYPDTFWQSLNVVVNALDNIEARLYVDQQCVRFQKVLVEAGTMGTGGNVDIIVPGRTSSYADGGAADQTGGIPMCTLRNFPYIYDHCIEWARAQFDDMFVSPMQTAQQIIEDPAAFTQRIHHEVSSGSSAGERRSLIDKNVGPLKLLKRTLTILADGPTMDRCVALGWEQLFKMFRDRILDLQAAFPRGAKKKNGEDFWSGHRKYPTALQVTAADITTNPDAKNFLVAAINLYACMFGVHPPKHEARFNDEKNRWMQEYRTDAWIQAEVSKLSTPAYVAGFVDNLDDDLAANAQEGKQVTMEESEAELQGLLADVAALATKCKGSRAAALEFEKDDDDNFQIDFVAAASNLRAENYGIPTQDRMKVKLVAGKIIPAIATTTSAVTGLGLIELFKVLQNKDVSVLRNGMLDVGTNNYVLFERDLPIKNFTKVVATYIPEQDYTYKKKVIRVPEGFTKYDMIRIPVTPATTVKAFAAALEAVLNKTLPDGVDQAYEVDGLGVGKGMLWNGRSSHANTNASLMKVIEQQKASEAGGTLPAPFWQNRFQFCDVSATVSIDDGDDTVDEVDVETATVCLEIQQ
Nature of the experiment: Leishmania donovani Ubiquitin Activating Enzyme (LdE1). Particulars: 30 µM. It counts as functional.

The target of experiment [3] is AMP-activated protein kinase, AMPK (Homo sapiens) (UniProt P54646+O43741+P54619+Q9UGJ0+Q9Y478+Q13131+Q9UGI9). The experiment can be described thus: AMP-dependent Kinase enzyme assay. An in vitro enzyme assay that detects ADP turnover that is directly proportional to AMPK activity. This uses naive AMPK that is activated during the assay with MK-8722. Particulars: 30 µM. It counts as functional.

Experiment [4] addresses Sialic acid-binding Ig-like lectin 9 (Homo sapiens) (UniProt Q9Y336). The experiment can be described thus: Hs-Siglec9 ALPHAscreen SOP 20170721. Particulars: 10 µM.
A further experiment deals with Trypanosoma cruzi. Nature of the experiment: Trypanosoma cruzi phosphomannomutase and mannose-1-phosphate guanylyltransferase assay. To be noted: 10 µM. It counts as functional.
The target in experiment [5] is T2, Arginase-2, mitochondrial (Homo sapiens) (UniProt P78540).
T2 sequence (whole entry): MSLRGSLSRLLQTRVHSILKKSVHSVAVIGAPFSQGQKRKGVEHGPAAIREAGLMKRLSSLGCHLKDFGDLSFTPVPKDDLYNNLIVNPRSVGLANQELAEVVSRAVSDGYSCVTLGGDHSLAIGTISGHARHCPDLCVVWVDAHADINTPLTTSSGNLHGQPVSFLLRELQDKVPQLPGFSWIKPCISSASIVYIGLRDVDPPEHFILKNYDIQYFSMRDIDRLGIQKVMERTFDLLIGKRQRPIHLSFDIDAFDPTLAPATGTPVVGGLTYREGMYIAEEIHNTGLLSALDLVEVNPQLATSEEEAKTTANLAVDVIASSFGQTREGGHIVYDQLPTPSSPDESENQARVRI
The experiment can be described thus: in vitro enzyme assay to detect the production of urea directly proportional to the activity of Arginase II. Also: in the data most compounds retested in dose-response had high values. It counts as functional. To be noted: 33.3 µM.

In experiment [6] the target is T3, Proteasome subunit beta (Trypanosoma cruzi) (UniProt O96673).
T3 sequence (whole entry): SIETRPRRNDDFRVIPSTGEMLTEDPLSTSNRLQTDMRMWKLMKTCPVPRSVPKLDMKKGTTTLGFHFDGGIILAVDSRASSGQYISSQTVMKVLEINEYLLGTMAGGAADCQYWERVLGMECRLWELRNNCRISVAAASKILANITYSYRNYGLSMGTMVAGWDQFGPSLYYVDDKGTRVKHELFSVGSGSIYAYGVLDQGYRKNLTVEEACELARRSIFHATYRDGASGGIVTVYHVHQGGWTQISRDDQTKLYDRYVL
Nature of the experiment: Trypanosoma cruzi proteasome chymotrypsin-like activity (TcProtChymo) assay. Also: in the data most compounds retested in dose-response had high values. It counts as functional. To be noted: 9.37 µM.

For a further experiment, the species on record is Homo sapiens. Nature of the experiment: To identify inhibition of the IFN signalling (Jak-Stat) pathway via expression of an eGFP reporter gene under the control of an IFN-stimulated response element (ISRE) containing MxA promoter. It counts as functional. To be noted: 30 µM.
The target in experiment [7] is T4, Tyrosyl-tRNA synthetase, putative (Trypanosoma cruzi (strain CL Brener)) (UniProt Q4DSP6).
T4 sequence (whole entry): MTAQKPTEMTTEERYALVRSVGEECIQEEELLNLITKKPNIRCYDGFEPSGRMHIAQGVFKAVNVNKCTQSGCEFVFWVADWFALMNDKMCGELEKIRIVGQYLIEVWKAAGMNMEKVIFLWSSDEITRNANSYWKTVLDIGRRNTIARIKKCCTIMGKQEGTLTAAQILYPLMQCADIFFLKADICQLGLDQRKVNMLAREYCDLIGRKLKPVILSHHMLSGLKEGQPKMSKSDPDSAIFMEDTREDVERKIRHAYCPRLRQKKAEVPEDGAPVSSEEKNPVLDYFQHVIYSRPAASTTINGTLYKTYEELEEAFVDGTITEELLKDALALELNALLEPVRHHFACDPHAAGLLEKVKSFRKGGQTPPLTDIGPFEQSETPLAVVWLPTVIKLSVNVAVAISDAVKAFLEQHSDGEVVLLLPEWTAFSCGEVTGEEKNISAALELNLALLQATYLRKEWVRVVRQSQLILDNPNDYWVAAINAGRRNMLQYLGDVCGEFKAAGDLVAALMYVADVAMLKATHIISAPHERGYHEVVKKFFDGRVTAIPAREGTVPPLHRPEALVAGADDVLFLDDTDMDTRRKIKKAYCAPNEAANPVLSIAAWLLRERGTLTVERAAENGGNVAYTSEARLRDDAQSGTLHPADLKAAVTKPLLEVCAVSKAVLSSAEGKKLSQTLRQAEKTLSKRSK
The experiment can be described thus: Trypanosoma cruzi tyrosyl tRNA synthetase (TcYRS) _High Tyrosine SOP. Also: in the data most compounds retested in dose-response had high values. To be noted: 30 µM. It counts as functional.

The target of experiment [8] is T4, Tyrosyl-tRNA synthetase, putative (Trypanosoma cruzi (strain CL Brener)). The experiment can be described thus: Trypanosoma cruzi tyrosyl tRNA synthetase (TcYRS) SOP. Particulars: 30 µM. It counts as functional.
Experiment [9] addresses Chromo domain-containing protein 1 (Saccharomyces cerevisiae (strain ATCC 204508 / S288c) (Baker's yeast)) (UniProt P32657). The experiment can be described thus: ScCHD-1 Enzyme Inhibition Assay. Also: in the data most compounds retested in dose-response had high values. It counts as functional. Particulars: 30 µM.

For some of these results: Results with a measured potency or affinity are listed apart.

Sequence of Chromo domain-containing protein 1 (Saccharomyces cerevisiae (strain ATCC 204508 / S288c) (Baker's yeast)) (P32657 whole entry, the tested form may be a part): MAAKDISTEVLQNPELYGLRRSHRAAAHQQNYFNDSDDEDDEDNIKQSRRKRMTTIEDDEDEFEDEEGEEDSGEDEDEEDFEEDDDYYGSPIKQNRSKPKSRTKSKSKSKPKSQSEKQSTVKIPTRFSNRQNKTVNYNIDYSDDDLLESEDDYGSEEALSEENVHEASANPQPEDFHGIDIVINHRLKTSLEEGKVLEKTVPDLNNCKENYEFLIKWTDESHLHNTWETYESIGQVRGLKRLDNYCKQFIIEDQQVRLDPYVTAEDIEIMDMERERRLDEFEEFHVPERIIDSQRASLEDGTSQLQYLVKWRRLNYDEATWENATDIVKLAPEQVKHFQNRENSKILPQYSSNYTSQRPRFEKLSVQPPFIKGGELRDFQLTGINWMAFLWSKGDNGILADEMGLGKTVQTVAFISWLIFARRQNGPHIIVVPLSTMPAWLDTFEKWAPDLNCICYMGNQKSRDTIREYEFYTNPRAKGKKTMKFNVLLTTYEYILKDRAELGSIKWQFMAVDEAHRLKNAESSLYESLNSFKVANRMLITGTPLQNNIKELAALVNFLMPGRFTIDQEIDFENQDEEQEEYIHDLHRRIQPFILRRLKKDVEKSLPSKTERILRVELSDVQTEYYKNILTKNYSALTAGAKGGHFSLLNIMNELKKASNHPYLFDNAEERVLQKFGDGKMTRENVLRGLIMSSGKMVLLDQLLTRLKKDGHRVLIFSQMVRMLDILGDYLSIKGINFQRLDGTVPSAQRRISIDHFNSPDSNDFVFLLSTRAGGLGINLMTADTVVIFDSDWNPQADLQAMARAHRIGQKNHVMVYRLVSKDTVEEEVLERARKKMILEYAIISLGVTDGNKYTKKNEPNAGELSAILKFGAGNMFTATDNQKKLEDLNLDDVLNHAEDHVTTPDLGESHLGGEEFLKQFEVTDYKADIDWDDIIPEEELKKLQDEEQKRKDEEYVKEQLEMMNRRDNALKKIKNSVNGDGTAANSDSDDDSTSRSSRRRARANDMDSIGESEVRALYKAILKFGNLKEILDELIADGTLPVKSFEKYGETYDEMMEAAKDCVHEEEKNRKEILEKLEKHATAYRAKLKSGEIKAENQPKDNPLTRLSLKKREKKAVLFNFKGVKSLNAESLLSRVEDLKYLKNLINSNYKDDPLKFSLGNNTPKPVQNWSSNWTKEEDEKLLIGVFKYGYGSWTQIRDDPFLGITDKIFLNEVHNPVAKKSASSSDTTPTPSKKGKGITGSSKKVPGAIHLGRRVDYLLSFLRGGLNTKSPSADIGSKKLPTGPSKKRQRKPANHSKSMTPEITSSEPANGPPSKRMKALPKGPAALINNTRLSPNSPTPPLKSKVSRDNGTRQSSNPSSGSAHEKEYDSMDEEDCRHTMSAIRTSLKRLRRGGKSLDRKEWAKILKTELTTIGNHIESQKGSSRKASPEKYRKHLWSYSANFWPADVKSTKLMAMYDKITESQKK
Sequence of Protein translocase subunit SecA (Escherichia coli (strain K12)) (P10408 whole entry): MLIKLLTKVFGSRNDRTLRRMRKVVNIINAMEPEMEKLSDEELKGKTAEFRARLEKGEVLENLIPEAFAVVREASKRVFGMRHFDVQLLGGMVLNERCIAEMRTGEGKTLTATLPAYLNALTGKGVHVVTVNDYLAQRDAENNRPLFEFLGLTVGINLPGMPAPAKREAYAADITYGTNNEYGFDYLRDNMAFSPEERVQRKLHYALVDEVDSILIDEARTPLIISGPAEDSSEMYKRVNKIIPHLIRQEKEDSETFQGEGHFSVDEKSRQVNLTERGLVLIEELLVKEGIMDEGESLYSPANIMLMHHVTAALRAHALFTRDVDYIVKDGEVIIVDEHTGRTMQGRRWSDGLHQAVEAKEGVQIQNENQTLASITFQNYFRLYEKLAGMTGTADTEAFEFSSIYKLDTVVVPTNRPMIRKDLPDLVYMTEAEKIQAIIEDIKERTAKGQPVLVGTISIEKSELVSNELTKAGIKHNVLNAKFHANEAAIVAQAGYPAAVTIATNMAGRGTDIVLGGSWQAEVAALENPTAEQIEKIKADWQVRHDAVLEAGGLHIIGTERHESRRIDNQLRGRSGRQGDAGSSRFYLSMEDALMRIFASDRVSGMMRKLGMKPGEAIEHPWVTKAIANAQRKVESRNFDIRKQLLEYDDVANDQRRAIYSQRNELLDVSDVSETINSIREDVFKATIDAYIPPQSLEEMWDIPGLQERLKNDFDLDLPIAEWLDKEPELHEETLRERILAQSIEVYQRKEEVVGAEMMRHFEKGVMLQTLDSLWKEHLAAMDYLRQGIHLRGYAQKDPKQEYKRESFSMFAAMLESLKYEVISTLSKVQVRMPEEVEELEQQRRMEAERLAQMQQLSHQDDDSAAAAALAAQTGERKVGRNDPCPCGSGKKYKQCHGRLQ
Sequence of Sialic acid-binding Ig-like lectin 9 (Homo sapiens) (Q9Y336 whole entry): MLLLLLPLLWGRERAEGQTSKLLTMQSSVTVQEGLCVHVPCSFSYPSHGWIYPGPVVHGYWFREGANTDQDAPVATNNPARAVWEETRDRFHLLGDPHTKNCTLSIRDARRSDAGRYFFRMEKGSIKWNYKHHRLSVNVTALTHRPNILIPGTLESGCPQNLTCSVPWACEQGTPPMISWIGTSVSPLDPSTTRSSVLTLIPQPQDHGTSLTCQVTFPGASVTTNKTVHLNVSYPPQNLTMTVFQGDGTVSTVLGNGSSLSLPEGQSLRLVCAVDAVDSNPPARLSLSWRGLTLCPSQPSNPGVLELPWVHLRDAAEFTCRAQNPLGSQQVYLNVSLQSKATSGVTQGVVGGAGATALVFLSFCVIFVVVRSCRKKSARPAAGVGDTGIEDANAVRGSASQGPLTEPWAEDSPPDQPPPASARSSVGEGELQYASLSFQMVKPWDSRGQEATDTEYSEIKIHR

Take `CC1CN(C)c2ccccc2CN1C(=O)c1ccncc1` (stereo not drawn): the Percent Effect in experiment [1] was -2.73%; in [2], 13.7%; in experiment [3] it was 4.78%; in experiment [4], 21.6%; with Trypanosoma cruzi, 3.53%; in experiment [5], 32.3%. The Percent Effect in experiment [6] is 8.87%; in the experiment filed under Homo sapiens, 1.93%; in [7] it was 2.15%; in [8], 5%; in [9], -3%.
`COc1cc(OC)c(C2Nc3cc(Cl)ccc3C3=NCCN32)cc1OC` (stereo not drawn): the Percent Effect in [1] is -5.59%; in [2], -8%; in experiment [3], -2.93%; in experiment [4], 2.92%; in the experiment on Trypanosoma cruzi, 6.89%; in experiment [5] it was -3.5%. For the same compound, the Percent Effect in [6] was 1.32%; in the experiment listed under Homo sapiens, -10.9%; in [7] it was 7.45%; in [8] it was 14.1%; in [9] it was -5.67%.
For `Cc1cn(CC(=O)NC2CCN(C(=O)C3CC3)CC2)c2ccccc12`, the Percent Effect in experiment [1] is -5.47%; in experiment [2], 2.7%; in experiment [3] it was -7.57%; in experiment [4] it was 10.7%; in the experiment with Trypanosoma cruzi it was 7.72%; in experiment [5], 0.744%. The Percent Effect in [6] is 4.55%; in the experiment listed under Homo sapiens it was 9.22%; in [7], 3.23%; in experiment [8], 11.1%; in [9], -3.71%.
With `CC(=O)N1CCC(C(=O)N(C)[C@@H]2CCC[C@@H](N3CCCC3)[C@@H]2O)CC1`, the Percent Effect is -6.98% in experiment [1]; 20.3% in [2]; -7.25% in experiment [3]; -2.3% in experiment [4]; 6.13% in the experiment with Trypanosoma cruzi; -2.09% in experiment [5]. The Percent Effect in [6] was 13.4%; in the experiment listed under Homo sapiens, 13.2%; in experiment [7], 5.38%; in [8], 22.1%; in experiment [9], -22.6%.
Take `CN(CC1(O)CCCN(c2ccccn2)C1)C(=O)Cc1ccsc1` (stereo not drawn): the Percent Effect in experiment [1] is -5.09%; in experiment [2] it was 4.05%; in experiment [3], 12%; in [4], 3.61%; in the experiment with Trypanosoma cruzi, -0.198%; in experiment [5], -1.62%. The Percent Effect in [6] was -2.18%; in the experiment filed under Homo sapiens it was -8.8%; in experiment [7], 6.45%; in experiment [8] it was 9.09%; in [9] it was 3.9%.
Consider `Cn1ccc(CN2CCC(CCc3ccc(O)cc3)CC2)cc1=O`, for which the Percent Effect is -1.04% in experiment [1]; 6.33% in experiment [2]; 43.4% in experiment [3]; 0.347% in experiment [4]; 3.38% with Trypanosoma cruzi; -1.07% in experiment [5]. Further, the Percent Effect in experiment [6] is 1.89%; in the experiment listed under Homo sapiens it was 10.3%; in experiment [7], 0%; in [8], -17.7%; in experiment [9] it was -10.1%.
As to `CCC(=O)NCc1cc(Br)c(OC)c(OC)c1`, the Percent Effect is -7.41% in experiment [1]; 5.33% in experiment [2]; -0.145% in [3]; 4.49% in [4]; 4.19% with Trypanosoma cruzi; -9.9% in experiment [5]. In addition, the Percent Effect in experiment [6] was 5.75%; in the experiment filed under Homo sapiens, -1.33%; in experiment [7], 1.64%; in experiment [8], 11.1%; in experiment [9], -3.06%.
As to `NC(=O)C1CCN(Cn2nc(-c3ccc(F)cc3)oc2=O)CC1`, the Percent Effect in experiment [1] is -3.92%; in experiment [2], 2.6%; in [3] it was 9.43%; in [4], 0.452%; in the experiment on Trypanosoma cruzi it was -22.7%; in experiment [5], 4.14%. Moreover, the Percent Effect in experiment [6] was 22%; in the experiment listed under Homo sapiens, 24.3%; in experiment [7], -1.07%; in experiment [8], 1.24%; in [9] it was -2.23%.

The values above are taken from ChEMBL document CHEMBL3988442, “University of Dundee, Small-Polar-MMV Screening Library” (2021).
